Assay in all cases: PBM; 200 nM protein, PBS
Holding throughout (settings): dsDNA, one strand shown

The target in assay [1] is HOXB4 (Homo sapiens, UniProt P17483 148-234).
The target of assay [2] is HOXC9 (Homo sapiens, UniProt P31274 178-260, K195R).
The target in assay [3] is HOXB6 (Homo sapiens, UniProt P17509 132-218, K202E).
Assay [4] deals with HOXB4 (Homo sapiens, UniProt P17483 148-234, V174I).
A further assay addresses T1, NKX2-6 (Homo sapiens, UniProt A6NCS4 118-204, R150C).
T1 sequence: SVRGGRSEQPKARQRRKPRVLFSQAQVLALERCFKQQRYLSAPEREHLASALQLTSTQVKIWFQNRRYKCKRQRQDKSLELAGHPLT

In assay [5] the target is HOXC9 (Homo sapiens, UniProt P31274 178-260).
Sequence of HOXC9 (Homo sapiens, UniProt P31274 178-260) (P31274 178-260): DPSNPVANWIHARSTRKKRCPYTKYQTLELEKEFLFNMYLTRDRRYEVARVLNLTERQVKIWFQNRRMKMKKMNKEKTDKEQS
In assay [6] the target is HOXC9 (Homo sapiens, UniProt P31274 178-260, R193K).
Sequence of HOXC9 (Homo sapiens, UniProt P31274 178-260, R193K) (P31274 178-260 R193K): as the sequence (P31274 178-260) above, with R16K counted along it
Assay [7] deals with HOXC9 (Homo sapiens, UniProt P31274 178-260, R222W).
Sequence of HOXC9 (Homo sapiens, UniProt P31274 178-260, R222W) (P31274 178-260 R222W): as the sequence (P31274 178-260) above, with R45W counted along it
In assay [8] the target is HOXB6 (Homo sapiens, UniProt P17509 132-218).
Sequence of HOXB6 (Homo sapiens, UniProt P17509 132-218) (P17509 132-218): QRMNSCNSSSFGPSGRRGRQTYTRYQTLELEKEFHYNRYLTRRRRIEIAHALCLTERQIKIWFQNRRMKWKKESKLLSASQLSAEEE
Assay [9] concerns the target HOXA4 (Homo sapiens, UniProt Q00056 201-287, W262R).
In assay [10] the target is HOXA4 (Homo sapiens, UniProt Q00056 201-287, R217L).
Sequence of HOXA4 (Homo sapiens, UniProt Q00056 201-287, R217L) (Q00056 201-287 R217L): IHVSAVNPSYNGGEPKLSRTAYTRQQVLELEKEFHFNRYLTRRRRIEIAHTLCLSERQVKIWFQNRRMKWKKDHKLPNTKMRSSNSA
Assay [11] concerns the target HOXA4 (Homo sapiens, UniProt Q00056 201-287).
Assay [12] concerns the target HOXA4 (Homo sapiens, UniProt Q00056 201-287, W262F).
The target in assay [13] is HOXA2 (Homo sapiens, UniProt O43364 129-215, R185T).
Sequence of HOXA2 (Homo sapiens, UniProt O43364 129-215, R185T) (O43364 129-215 R185T): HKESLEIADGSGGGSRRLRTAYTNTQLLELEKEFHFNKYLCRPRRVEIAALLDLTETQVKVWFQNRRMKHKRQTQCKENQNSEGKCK
Assay [14] has as its target HOXA2 (Homo sapiens, UniProt O43364 129-215, R185K).
The target in assay [15] is HOXA2 (Homo sapiens, UniProt O43364 129-215, Y150S).
Sequence of HOXA2 (Homo sapiens, UniProt O43364 129-215, Y150S) (O43364 129-215 Y150S): as the sequence (O43364 129-215 R185T) above, with Y22S, T57R counted along it
The target of assay [16] is HOXA2 (Homo sapiens, UniProt O43364 129-215).
Sequence of HOXA2 (Homo sapiens, UniProt O43364 129-215) (O43364 129-215): as the sequence (O43364 129-215 R185T) above, with T57R counted along it
Assay [17] has as its target VAX1 (Homo sapiens, UniProt Q5SQQ9 86-172).
Assay [18] deals with VAX1 (Homo sapiens, UniProt Q5SQQ9 86-172, T142I).
Sequence of VAX1 (Homo sapiens, UniProt Q5SQQ9 86-172, T142I) (Q5SQQ9 86-172 T142I): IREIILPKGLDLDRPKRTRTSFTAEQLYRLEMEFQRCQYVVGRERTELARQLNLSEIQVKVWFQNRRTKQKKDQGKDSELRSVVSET
The target of assay [19] is VAX1 (Homo sapiens, UniProt Q5SQQ9 86-172, K157R).
Sequence of VAX1 (Homo sapiens, UniProt Q5SQQ9 86-172, K157R) (Q5SQQ9 86-172 K157R): as the sequence (Q5SQQ9 86-172 T142I) above, with I57T, K72R counted along it
For assay [20], the target named is HOXA7 (Homo sapiens, UniProt P31268 116-202).
Sequence of HOXA7 (Homo sapiens, UniProt P31268 116-202) (P31268 116-202): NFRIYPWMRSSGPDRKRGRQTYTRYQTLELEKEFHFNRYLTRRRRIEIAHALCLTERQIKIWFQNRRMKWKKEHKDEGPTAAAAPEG
The target in assay [21] is HOXA7 (Homo sapiens, UniProt P31268 116-202, W177C).
Sequence of HOXA7 (Homo sapiens, UniProt P31268 116-202, W177C) (P31268 116-202 W177C): as the sequence (P31268 116-202) above, with W62C counted along it

Sequence of HOXB4 (Homo sapiens, UniProt P17483 148-234) (P17483 148-234): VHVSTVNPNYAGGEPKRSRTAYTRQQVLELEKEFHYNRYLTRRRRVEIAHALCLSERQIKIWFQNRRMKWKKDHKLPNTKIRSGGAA
Sequence of HOXA4 (Homo sapiens, UniProt Q00056 201-287, W262F) (Q00056 201-287 W262F): as the sequence (Q00056 201-287 R217L) above, with L17R, W62F counted along it
Sequence of HOXA4 (Homo sapiens, UniProt Q00056 201-287) (Q00056 201-287): as the sequence (Q00056 201-287 R217L) above, with L17R counted along it
Sequence of HOXB4 (Homo sapiens, UniProt P17483 148-234, V174I) (P17483 148-234 V174I): as the sequence (P17483 148-234) above, with V27I counted along it
Sequence of HOXA4 (Homo sapiens, UniProt Q00056 201-287, W262R) (Q00056 201-287 W262R): as the sequence (Q00056 201-287 R217L) above, with L17R, W62R counted along it
Sequence of HOXA2 (Homo sapiens, UniProt O43364 129-215, R185K) (O43364 129-215 R185K): as the sequence (O43364 129-215 R185T) above, with T57K counted along it
Sequence of HOXB6 (Homo sapiens, UniProt P17509 132-218, K202E) (P17509 132-218 K202E): as the sequence (P17509 132-218) above, with K71E counted along it
Sequence of VAX1 (Homo sapiens, UniProt Q5SQQ9 86-172) (Q5SQQ9 86-172): as the sequence (Q5SQQ9 86-172 T142I) above, with I57T counted along it
Sequence of HOXC9 (Homo sapiens, UniProt P31274 178-260, K195R) (P31274 178-260 K195R): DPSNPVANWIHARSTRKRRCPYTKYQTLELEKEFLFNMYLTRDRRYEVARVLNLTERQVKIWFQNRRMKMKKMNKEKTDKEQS

On to CGGGGGTC, for which the binding signal with HOXB4 [1] was 7.85 upbm affinity estimate (log intensity, higher = more binding, comparable within an allelic series); in the assay with HOXC9 [2] it was 9.59 upbm affinity estimate (log intensity, higher = more binding, comparable within an allelic series); in the assay with HOXB6 [3], 8.98 upbm affinity estimate (log intensity, higher = more binding, comparable within an allelic series); with HOXB4 [4] it was 7.45 upbm affinity estimate (log intensity, higher = more binding, comparable within an allelic series); with NKX2-6, 9.26 upbm affinity estimate (log intensity, higher = more binding, comparable within an allelic series); in the assay with HOXC9 [5], 9.65 upbm affinity estimate (log intensity, higher = more binding, comparable within an allelic series). In addition, the binding signal is 9.62 upbm affinity estimate (log intensity, higher = more binding, comparable within an allelic series) with HOXC9 [6]; 9.59 upbm affinity estimate (log intensity, higher = more binding, comparable within an allelic series) with HOXC9 [7]; 9.04 upbm affinity estimate (log intensity, higher = more binding, comparable within an allelic series) with HOXB6 [8].

Take ACCTCTCG: the binding signal in the assay with HOXB4 [1] was 7.54 upbm affinity estimate (log intensity, higher = more binding, comparable within an allelic series); with HOXA4 [9], 9.8 upbm affinity estimate (log intensity, higher = more binding, comparable within an allelic series); with HOXA4 [10] it was 9.73 upbm affinity estimate (log intensity, higher = more binding, comparable within an allelic series); in the assay with HOXB4 [4] it was 7.48 upbm affinity estimate (log intensity, higher = more binding, comparable within an allelic series); with HOXA4 [11] it was 9.69 upbm affinity estimate (log intensity, higher = more binding, comparable within an allelic series); with HOXA4 [12] it was 9.82 upbm affinity estimate (log intensity, higher = more binding, comparable within an allelic series).

For the sequence CATAATGA, the binding signal was 13 upbm affinity estimate (log intensity, higher = more binding, comparable within an allelic series) with HOXB4 [1]; 10.6 upbm affinity estimate (log intensity, higher = more binding, comparable within an allelic series) with HOXA4 [9]; 12 upbm affinity estimate (log intensity, higher = more binding, comparable within an allelic series) with HOXA2 [13]; 11.9 upbm affinity estimate (log intensity, higher = more binding, comparable within an allelic series) with HOXA4 [10]; 13.5 upbm affinity estimate (log intensity, higher = more binding, comparable within an allelic series) in the assay with HOXB4 [4]; 13.1 upbm affinity estimate (log intensity, higher = more binding, comparable within an allelic series) in the assay with HOXA2 [14]. The binding signal with HOXA4 [11] is 13.6 upbm affinity estimate (log intensity, higher = more binding, comparable within an allelic series); in the assay with HOXA2 [15], 11 upbm affinity estimate (log intensity, higher = more binding, comparable within an allelic series); in the assay with HOXA4 [12] it was 11.3 upbm affinity estimate (log intensity, higher = more binding, comparable within an allelic series); in the assay with HOXA2 [16], 12.1 upbm affinity estimate (log intensity, higher = more binding, comparable within an allelic series).

For the sequence GGTAATGA, the binding signal with HOXB4 [1] was 12.9 upbm affinity estimate (log intensity, higher = more binding, comparable within an allelic series); in the assay with HOXA4 [9], 10.4 upbm affinity estimate (log intensity, higher = more binding, comparable within an allelic series); with HOXA2 [13] it was 12.1 upbm affinity estimate (log intensity, higher = more binding, comparable within an allelic series); in the assay with HOXA4 [10] it was 11.9 upbm affinity estimate (log intensity, higher = more binding, comparable within an allelic series); in the assay with HOXB4 [4] it was 13.6 upbm affinity estimate (log intensity, higher = more binding, comparable within an allelic series); with HOXA2 [14] it was 13 upbm affinity estimate (log intensity, higher = more binding, comparable within an allelic series). Also, the binding signal with HOXA4 [11] was 13.5 upbm affinity estimate (log intensity, higher = more binding, comparable within an allelic series); with VAX1 [17], 12.8 upbm affinity estimate (log intensity, higher = more binding, comparable within an allelic series); in the assay with VAX1 [18] it was 12.6 upbm affinity estimate (log intensity, higher = more binding, comparable within an allelic series); with HOXA2 [15], 10.8 upbm affinity estimate (log intensity, higher = more binding, comparable within an allelic series); in the assay with HOXA4 [12] it was 11.2 upbm affinity estimate (log intensity, higher = more binding, comparable within an allelic series); with HOXA2 [16] it was 12.1 upbm affinity estimate (log intensity, higher = more binding, comparable within an allelic series). In the assay with VAX1 [19], the binding signal is 12.5 upbm affinity estimate (log intensity, higher = more binding, comparable within an allelic series).

For the sequence GTTCATTA, the binding signal with HOXB4 [1] was 13 upbm affinity estimate (log intensity, higher = more binding, comparable within an allelic series); with HOXA7 [20], 10.2 upbm affinity estimate (log intensity, higher = more binding, comparable within an allelic series); in the assay with HOXB4 [4], 13.6 upbm affinity estimate (log intensity, higher = more binding, comparable within an allelic series); with HOXA7 [21] it was 8.87 upbm affinity estimate (log intensity, higher = more binding, comparable within an allelic series).

For the origin of these results see paper PMC11006913.
